Screening data deposited in PubChem by National Center for Advancing Translational Sciences (NCATS).
The list is not random: actives were taken first. Their share in the collection is about 19%.
HT1080NT lethal: qHTS for induction of synthetic lethality in tumor cells producing 2HG: qHTS for the HT-1080-NT fibrosarcoma cell line; HT-1080-NT fibrosarcoma viability, CellTiter-Glo ATP luminescence, 48 h; Potency, µM (doses to about 46.1 µM), inactives show top-dose activity, negative = less viability, hits mostly cytotoxic; hit rate 1.6% among 360,000;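 note: NT is the 2HG producing partner of a matched IDH1 knockdown line; potency is the fitted concentration of half-maximal effect; 0% = DMSO-treated cells and -100% = media-only wells without cells; nearly all actives have a fitted effect of over 55% in size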
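Fibrosarcoma NT cells, 750 per well in 5% FBS RPMI, were exposed to compound for 48 hours. Viability: CellTiter-Glo luminescence.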
HT1080 IDH1KD tx: qHTS for induction of synthetic lethality in tumor cells producing 2HG: qHTS for the HT-1080-IDH1KD cell line; Potency, µM (top dose mostly 46.1 µM), for inactives: at the highest dose activity, negative = toxicity, most hits filed as cytotoxic; hit rate 2% among 360,000; HT-1080 IDH1 knockdown viability, ATP luminescence, 48 h; AID 686971, 2013;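 note: potency is the fitted concentration of half-maximal effect; 0% = DMSO wells and -100% = cell-free medium wells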
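Using the IDH1-knockdown HT-1080 line run in the same batch and compound series as the NT line, viability after 48 h at 37 °C was determined by CellTiter-Glo luminescence and expressed as % activity.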
DT40 TDP1 CPT: qHTS for Inhibitors of human tyrosyl-DNA phosphodiesterase 1 (TDP1): qHTS in cells in presence of CPT | Potency, µM (titrated, usually from 46.2 µM), for the others: at the top dose activity change, negative = growth inhibition, most hits filed as inhibitors | chicken DT40 Tdp1-/-;hTDP1 cells + 20 nM CPT, ATP luminescence, 48 h | hit rate 12% among 420,000; note: potency is the fitted concentration of half-maximal effect; nearly all actives have a fitted effect of over 55% in size
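Chicken DT40 Tdp1-/- cells stably complemented with human TDP1 were seeded at 400 cells/well in medium containing 20 nM camptothecin, exposed to pin-transferred compounds, and grown at 37 °C for at least 48 hr. Viability was read as ATP luminescence.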
IL1B secr inh: qHTS for Inhibitors of Inflammasome Signaling: IL-1-beta AlphaLISA Primary Screen | hit rate 4.7% among 360,000 | activity change, % at 57.5 µM | THP-1 LPS/ATP IL-1B secretion, AlphaLISA, 16 h; active compounds read low | AID 743279, 2014; in the data active = activity change below about -50%; inconclusive = mostly about -30% to -49%
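Secreted IL-1B measured by AlphaLISA bead assay after 16 h compound exposure of THP-1 cells; compounds (final up to 57.5 uM) added 1 h before LPS (250 ng/mL) and ATP (1.25 mM) stimulation; lower signal means less secretion.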
DT40 TDP1 no CPT: qHTS for Inhibitors of human tyrosyl-DNA phosphodiesterase 1 (TDP1): qHTS in cells in absence of CPT; Potency, µM (highest dose often 46.2 µM), inactives show at the highest dose activity change, negative = growth inhibition, usual class: inhibitors; hit rate 15% among 420,000; DT40 Tdp1-/- hTDP1 cells, no CPT, ATP luminescence, 48 h; note: potency is the fitted concentration of half-maximal effect; nearly all actives have a fitted effect of over 55% in size
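Stably hTDP1-transfected Tdp1-null chicken DT40 cells were treated with library compounds minus camptothecin and grown for at least 48 hr at 37 °C, after which cellular ATP was quantified by luminescence.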
Active calls of the source: *; ? = inconclusive; . = no result given; [ ] = remark or other dose. Unless noted, calls come from the whole dose curve; as a rule, active = well fitted curve in the direction sought with a large enough effect; inconclusive = small, poorly fitted or top-dose-only effect, or another doubt; inactive = no such curve, though single readings can be large; an effect the other way counts as inactive or inconclusive. Unless noted, % is set by controls: 0 for no effect and ±100 for the full control effect.

SMILES	HT1080NT lethal	HT1080 IDH1KD tx	DT40 TDP1 CPT	IL1B secr inh	DT40 TDP1 no CPT
COc1ccc2[nH]c3c(c2c1)CCNC3C1CC=C(C)CC1 (centres undefined)	?	?	9.2µM*	-26	6.5µM*
CC1(Cc2ccc(F)cc2)C(=O)Nc2ccc(-c3cccnc3)cc21 (centres undefined)	10%	6%	23µM*	91	10µM*
Oc1ccc(/C=C/c2ccnc3ccccc23)cc1	?	?	18µM*	-62*	12µM*
Cc1ccc(NC(=O)CN2CCN(Cc3ccccc3)CC2)cc1	-8%	4%	-10%	4	-4%
CC1(C)CC(Cc2nc(=S)[nH][nH]2)C(=O)O1 (centres undefined)	13%	4%	?	14	1%
COc1cccc(NC(=O)CNS(=O)(=O)c2ccc(Cl)cc2)c1	-7%	-20%	17%	20	6%
COc1ccc(N(CC(=O)NC2CCCCC2)C(=O)CNC(=O)c2cccs2)cc1OC	0%	-1%	2%	-13	-3%
CC(C)NS(=O)(=O)c1ccc(OCC(=O)Nc2cccc(F)c2)cc1	2%	4%	?	3	-22%
O=C(O)c1ccc(CN2C(=O)c3ccc(Oc4ccc([N+](=O)[O-])cc4)cc3C2=O)cc1	12%	-6%	2%	36	-1%
Fc1ccc(N2CCN(Cc3ccc4c(c3)CN(Cc3cccn3-c3ncccn3)CCO4)CC2)cc1	.	.	3%[9.04 µM]	.	?
Cc1nn2c(-c3ccccc3)ccnc2c1Br	1%	3%	?	25	?
O=c1ccc(/C=C/c2ccccc2)nn1Cc1ccc(F)cc1	-4%	-27%	5%	-60*	-23%
NC(COCc1ccccc1)c1csc(Nc2cc(NCCCO)ncn2)n1 (centres undefined)	7%	3%	?	-29	?
CCCCCCn1c(=O)n2n(c1=O)[C@@H]1CN(S(=O)(=O)c3ccc(C)cc3)C[C@]1(O)[C@@H](OC(=O)NC1CCCC1)C2	-1%	-17%	?	-21	?
CS(=O)(=O)c1ccc(C(=O)N(Cc2ccccc2)c2ccccc2)cc1	-4%	10%	?	11	?
CC(=O)Nc1ccc(S(=O)(=O)Nc2nnc(Cc3ccc(Cl)cc3)s2)cc1	1%	4%	-2%	13	-9%
COC(=O)\C(C(C)=O)=C(/C=C/C=C/C=C/N(C)C)N(C)C	11%	6%[9.24 µM]	?	10	21µM*
COc1ccc(CNc2nc(SCc3cc(=O)n4cc(Cl)ccc4n3)nc3ccccc23)cc1	-1%	-4%	13µM*	19	21µM*
CCOC(=O)C1=CCN(S(=O)(=O)c2ccccc2C)C1c1cccc(C)c1 (centres undefined)	-4%	-15%	?	0	?
Cc1cc2c(cc1C)-c1nnnn1C(N1CCCCC1)C(=O)N2 (centres undefined)	1%	1%	15µM*	29	9.2µM*
O=C(c1ccccc1F)N1CCN(c2cnn(-c3cccc(Cl)c3)c(=O)c2Cl)CC1	-25%	-14%	?	-28	21µM*
CSc1cc(-c2ccc(Cl)cc2)n(Cc2ccccc2)c(=O)c1C#N	5%	6%	?	4	15µM*
CCOC(=O)c1cnc(Nc2nc3ccccc3o2)nc1CSC(=S)N(CC)CC	8%	8%	0.15µM*	-4	0.15µM*
CC1CCCCN1C(=O)CCNS(=O)(=O)c1ccc2c(c1)c(=O)n(C)c(=O)n2C (centres undefined)	-6%	1%	2%	-4	11%
Clc1cccc(-c2cc3nc4c(c(N5CCN(c6cnccn6)CC5)n3n2)CCCC4)c1	9%	8%	23µM*	-15	?
SMILES	HT1080NT lethal	HT1080 IDH1KD tx	DT40 TDP1 CPT	IL1B secr inh	DT40 TDP1 no CPT
CCN(CC)CCn1c2c(c(SCC(=O)Nc3ccc(F)c(F)c3)nc1=O)CCC2	-4%	-1%	-6%	-66*	7%
CCOc1ccccc1N(C)C(=O)C1CCCN(c2ncnc3c2nc2n3CCCCC2)C1 (centres undefined)	.	.	-30%	.	-11%
Cc1cc(C)nc(Nc2n[nH]c(COc3ccccc3)n2)n1	29%	23%	?	-10	18µM*
N#Cc1ccc(CSc2nnc(-c3ccncc3)n2CCc2ccccc2)cc1	23µM*	?	-27%	16	?
CC(C)CCn1c2ccccc2c2cc(CC(N)=O)ccc21	-2%	?	?	-11	23µM*
CCOC(=O)CC1CCCCN1C(=O)c1ccc2oc(CCc3ccccc3)nc2c1 (centres undefined)	-13%	-17%	21µM*	22	15µM*
COc1ccc(N(Cc2cccs2)C(=O)c2ccco2)cc1	.	.	23µM*	.	?
Cc1ccc(-n2ncc3c(NCCC4=CCCCC4)ncnc32)cc1C	.	.	10µM*	.	?
O=C(CSc1nc(C2CC2)nc2ccccc12)N1c2ccccc2Sc2ccccc21	-10%	-6%	?	-14	?
C[C@@H]1CCCCO[C@@H](CN(C)Cc2ccc3c(c2)OCO3)[C@@H](C)CN([C@H](C)CO)C(=O)c2cc(NS(=O)(=O)c3ccccc3)ccc2O1	?	?	18µM*	-30	10µM*
CC(C)(C)c1ccc(SC2=C[C@@]3(O)CC[C@@H](O)[C@@](Sc4ccc(C(C)(C)C)cc4)(C2=O)[C@H]3O)cc1	16µM*	15µM*	4.6µM*	-90*	3.3µM*
COc1cc(C#Cc2c(-c3cncn3C)n(C)c3ccc(-c4ccc5cc[nH]c5c4)cc23)cc(OC)c1	?	-28%	18µM*	-16	?
Cc1ccc(C(=O)Nc2ccccc2C(=O)N2CCOCC2)cc1[N+](=O)[O-]	17%	?	-1%	14	-28%
Cc1cc(C(=O)CSc2n[nH]c(N)n2)c(C)n1-c1ccccc1	-24%	?	?	-8	-21%
CCc1ccc(CNC(=O)c2c(C)oc3ncnc(N4CCOCC4)c23)cc1	.	.	13µM*	.	?
O=C(c1ccc(Oc2ccc([N+](=O)[O-])cc2)cc1)N1CCCCCC1	-16%	?	?	-78*	?
CCOc1ccc(CNc2nc3ccccc3n2CCN2CCOCC2)cc1	1%	1%	?	19	21µM*
N#Cc1ccccc1NC(=O)C(=O)NCCCN1CCCC1=O	3%	1%	-3%	0	-3%
CCOC(=O)C1CCCN(S(=O)(=O)c2ccc(Br)s2)C1 (centres undefined)	4%	-4%	?	0	-14%
